High-throughput results from PubChem BioAssay.
Compounds with a hit are over-represented: about 3.3% of the library has one in this group of screens.
SMARCA2 activ: increases SMARCA2 function in MMTV reporter cells; MG213 cells, MMTV-luciferase reporter, dexamethasone, overnight; activation, % at 9.1 µM; hit rate 1% among 370,000; AID 652017; in the data active = activation above about 7.8%;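 also: 0% = vehicle wells and 100% = reference activator wells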
Jurkat NFkB inh: inhibitors of the PMA/ionomycin-induced NF-kB reporter in Jurkat cells. PMA/ionomycin-induced NF-kB luciferase reporter, luminescence. hit rate 0.53% among 330,000. inhibition, % at 4 µM; in the data active = inhibition above about 50%
697 NFkB inh: inhibitors of the PMA/ionomycin-induced NF-kB reporter in 697 B cells. 697 B-cell NF-kB luciferase reporter, 16 h. inhibition, % at 4 µM. hit rate 0.33% among 330,000. AID 435022; in the data active = inhibition above about 35%
esBAF inh: inhibitors of esBAF chromatin remodeling in mouse ES cells; Bmi1-luciferase knock-in reporter, 24 h; 100% = twice the neutral-well signal; reporter increase, % at 12.5 µM; hit rate 2% among 350,000; AID 602393; in the data active = activation above about 40%;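 also: 0% = median of the plate's neutral control wells and 100% = double that signal; a rise in the Bmi1 reporter signal indicates esBAF inhibition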
Gli-Sufu antag: Gli-Sufu pathway antagonism; Sufu-KO-LIGHT fibroblasts, Gli luciferase reporter luminescence; inhibition, % at 5 µM; hit rate 0.74% among 340,000; AID 588413;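 active = inhibition above about 55%, limit read from the data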;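 also: 0% = DMSO-treated cells and 100% = wells with medium but no cells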
Gli-Sufu confirm: Gli-SUFU antagonism confirmation, single concentration. hit rate 40% among 2,500. AID 602428. inhibition, % at 5 µM. Sufu-KO-LIGHT cells, Gli luciferase reporter, luminescence. shares compounds with Gli-Sufu antag;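 active = mean inhibition at 5 µM reaching about 45%, limit read from the data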;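 also: plate controls were DMSO-treated cells for no effect and wells lacking cells for full effect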
SufuKO cytotox: counter-screen for Gli-SUFU antagonists: cytotoxicity. hit rate 32% among 2,500. Sufu-KO-LIGHT cells cytotoxicity, ATP luminescence. cytotoxicity, % at 5 µM. shares compounds with Gli-Sufu antag;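 active = mean cytotoxicity at 5 µM above about 25%, limit read from the data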;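 also: cells exposed to compound overnight for roughly 16 to 18 hours; plate controls were DMSO wells with cells for no effect and medium without cells for full effect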
Wnt3a cs: inhibits Wnt3a reporter, counter-screen for Gli-SUFU antagonists; Wnt-LIGHT cells, Wnt3a-driven luciferase reporter, luminescence; AID 651995; inhibition, % at 6.25 µM; hit rate 20% among 2,500; shares compounds with Gli-Sufu antag;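 active = mean inhibition above about 25%, limit read from the data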
* = called active by the depositor; · = no result given.

SMILES	SMARCA2 activ	Jurkat NFkB inh	697 NFkB inh	esBAF inh	Gli-Sufu antag	Gli-Sufu confirm	SufuKO cytotox	Wnt3a cs
N/C(=N\OC(=O)/C=C/c1ccccc1Cl)c1cccnc1	4	-94	-125	·	-35	·	·	·
CC1(C)CC(=O)N(c2ccc(Cl)cc2Cl)C(=O)C1	0	15	16	7	68*	7	4	-12
Cc1nn(C)c(C)c1/C=C/C(=O)c1ccc(Cl)cc1Cl	-3	37	-18	·	64*	63*	23	-5
CC(=O)Nc1ccc(S(=O)(=O)NCc2ccncc2)cc1	-2	8	-17	-6	56*	42	15	17
C[C@H](CO)N1C[C@H](C)[C@H](CN(C)S(=O)(=O)c2cn(C)cn2)Oc2ccc(NS(=O)(=O)c3cccs3)cc2CC1=O	·	·	·	2	·	·	·	·
CCOC(=O)c1c(C2COc3ccccc3O2)csc1N (stereo not given)	2	-10	-19	14	55	13	29*	-19
CCc1cccc(CC)c1NC(=S)/C(=C(\[O-])c1ccc(Cl)s1)[n+]1ccccc1	-2	-1	7	·	53	25	18	-4
CC(=O)c1sc(N/N=C\c2ccc(N(C)C)cc2)nc1C	5	-144	-186	27	-96	·	·	·
CC=Cc1ccc2n(c1=O)C[C@@H]1[C@@H](CO)[C@H](C(=O)N3CCCCC3)N(CC3CC3)[C@H]21 (mixture of isomers)	·	·	·	-1	·	·	·	·
CCOc1ccc(CN(C)c2ccc(S(=O)(=O)N3CCN(C)CC3)cc2[N+](=O)[O-])cc1OC	·	-4	-37	-35	59*	25	9	5
CC(=O)NNc1ncnc2c1cnn2-c1ccccc1	5	10	3	·	57*	20	31*	-10
COc1ccc(S(=O)(=O)Nc2ccc3c(c2)C(=O)N([C@H](C)CO)C[C@@H](C)[C@H](CN(C)Cc2ccncc2)OCCCC[C@@H](C)O3)cc1	·	·	·	0	·	·	·	·
CCOC(=O)c1c(C)[nH]c(C(=O)OCc2ccc(C)cc2)c1C	4	-12	-21	·	-20	·	·	·
Cc1cc(NC(=O)CSc2nc3c([nH]c4ccccc43)c(=O)n2-c2ccccc2F)no1	0	6	-18	-6	58*	56*	23	19
Cc1cc(C(=O)CSc2nc(N)cc(=O)[nH]2)c(C)n1-c1ccc(OC(F)F)cc1	-6	40	20	-18	68*	65*	38*	21
COc1nc(N(C)C)nc(N(OC)S(=O)(=O)c2ccccc2Cl)n1	-2	-5	-23	-3	2	·	·	·
COc1ccc(CN(C)C[C@@H]2Oc3c(NS(=O)(=O)c4ccccc4)cccc3C(=O)N([C@H](C)CO)C[C@@H]2C)cc1	·	·	·	3	·	·	·	·
Cc1sc2ncnc(NCC(C)(C)N3CCOCC3)c2c1C	-3	35	-37	·	64*	58*	27*	21
COc1ccccc1CNC(=O)[C@H](C)N1C(=O)N2CCc3c([nH]c4ccccc34)[C@@]2(C)C1=O	-4	11	2	-12	66*	34	5	2
N/C(=N\OC(=O)c1cccc2ccccc12)c1cccc([N+](=O)[O-])c1	-1	-18	-19	10	-2	·	·	·
CCOc1ccc(NC(=S)Nc2ccc(OCc3ccccc3)cc2)cc1	-2	8	-16	·	-5	·	·	·
CO[C@@H]1CN(C)C(=O)c2ccc(NC(C)=O)cc2OC[C@@H](C)N(C(=O)C2CCCCC2)C[C@H]1C	·	·	·	0	·	·	·	·
c1ccn2cc(-c3ccc4c(c3)OCCO4)nc2c1	-4	-88	-91	·	-54	·	·	·
COC(=O)c1ccc(-c2ccc(OC)c([C@H]3[C@H]4C=CC[C@@H](C)[C@@H]4C(=O)N3Cc3ccccc3)c2)cc1	0	-23	31	79*	54	50*	38*	-2
CCOc1ccc(OCc2ccc(C(=O)NC(C)(C)C)o2)cc1	-2	-6	-127	14	53	13	12	-20
SMILES	SMARCA2 activ	Jurkat NFkB inh	697 NFkB inh	esBAF inh	Gli-Sufu antag	Gli-Sufu confirm	SufuKO cytotox	Wnt3a cs
Cc1cc(C)nc(CCNC(=O)CC2C(=O)NCCN2Cc2ccccc2)n1 (stereo not given)	-3	4	-7	-5	52	21	-4	2
CCCn1cnc2cc(NC(=O)c3ccco3)ccc21	2	-69	-55	-14	-63	·	·	·
COc1cccc(S(=O)(=O)Nc2ccc3c(c2)[C@@H]2C[C@@H](CC(=O)N4CCCCC4)O[C@@H](CO)[C@@H]2O3)c1	·	·	·	5	·	·	·	·
COc1ccc(N2CCN(C3CCCN(C(=O)c4ccoc4)C3)CC2)cc1 (stereo not given)	-1	5	12	-11	55*	4	-6	6
CC(Sc1nc2ccccc2c(=O)n1CC1CCCO1)C(=O)N(C)Cc1ccccc1 (stereo not given)	3	-2	-19	-1	8	·	·	·
CN(C)c1nc(-c2ccccn2)nnc1-c1ccccc1	1	-2	-20	·	66*	66*	24	72*
Oc1ccc(O)c(Cc2nc3ccccc3s2)c1	-2	17	6	7	26	·	·	·
O=C(CSc1nc(C2CC2)nc2c1cnn2-c1ccccc1)Nc1c[nH]c(=O)[nH]c1=O	-2	7	-4	·	99*	30	2	17
Cc1ccc(S(=O)(=O)NCC2CCC(C(=O)NCCCOC(C)C)CC2)cc1 (stereo not given)	·	12	4	·	·	·	·	·
CCN(CC)S(=O)(=O)c1cccc(NC(=O)CNc2cccc(S(=O)(=O)N3CCOCC3)c2)c1	·	49	29	-34	63*	69*	25*	29*
C[C@H]1CN([C@@H](C)CO)C(=O)c2cc(NC(=O)Cn3cnnn3)ccc2O[C@H]1CN(C)S(=O)(=O)c1ccc(Cl)cc1	·	·	·	-3	·	·	·	·
O=c1c2ccccc2oc2ccccc12	6	·	·	24	·	·	·	·
CC(C)NC(=O)C1CCN(C(=O)c2cc3sccc3n2Cc2ccc(F)cc2)CC1	·	-1	-16	5	61*	40	11	8
O=C(C[C@H]1C/C=C\C[C@H](NC(=O)OCC2c3ccccc3-c3ccccc32)C(=O)O[C@H](c2ccccc2)CNC1=O)N[C@H](CO)Cc1ccccc1	·	-13	-9	-25	63*	54*	34*	-12
CNc1ccc(C=C2C=Cc3ccccc32)cc1	1	·	·	-9	-124	·	·	·
